Measurements reported in PubChem BioAssay (NCI).
The panel holds about 83,000 compounds, 20% with a hit somewhere; the sample as a whole holds those more often.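 Interpretation: 100, growth as untreated; towards 0, rising growth inhibition; 0, no net growth; 0 to -100, cell death. Compounds scoring below 10 were considered active.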 Calls of active or inactive are those of the source.

Experiments:
Test in all cases: NCI-60 one-dose screen, 48 h (100 = growth as untreated, 0 = no growth, -100 = all killed)
Conditions in all cases: 10 µM unless noted
HCT-15 colon = tested on: HCT-15 colon
HT29 colon = tested on: HT29 colon
SNB-75 CNS = tested on: SNB-75 CNS
SNB-19 CNS = tested on: SNB-19 CNS
U251 CNS = tested on: U251 CNS
PC-3 prostate = tested on: PC-3 prostate
SK-MEL-5 melanoma = tested on: SK-MEL-5 melanoma
UACC-62 melanoma = tested on: UACC-62 melanoma
LOX IMVI melanoma = tested on: LOX IMVI melanoma
SK-MEL-28 melanoma = tested on: SK-MEL-28 melanoma
SK-MEL-2 melanoma = tested on: SK-MEL-2 melanoma
EKVX NSCLC = tested on: EKVX NSCLC
SN12C renal = tested on: SN12C renal
UO-31 renal = tested on: UO-31 renal
TK-10 renal = tested on: TK-10 renal
ACHN renal = tested on: ACHN renal
CAKI-1 renal = tested on: CAKI-1 renal
A498 renal = tested on: A498 renal
MOLT-4 leukemia = tested on: MOLT-4 leukemia
CCRF-CEM leukemia = tested on: CCRF-CEM leukemia

Measured: growth

COc1cccc2cc(-c3cc4ccccc4[nH]3)/c(=N/C(=S)Nc3ccccc3)oc12
inactive: HCT-15 colon 89.2% | HT29 colon 81.8% | SNB-19 CNS 66.1% | U251 CNS 77% | PC-3 prostate 68.8% | SK-MEL-5 melanoma 76.1% | UACC-62 melanoma 76% | LOX IMVI melanoma 80% | SK-MEL-28 melanoma 80.1% | SK-MEL-2 melanoma 91.5% | EKVX NSCLC 87.3% | SN12C renal 80.6% | UO-31 renal 81.5% | TK-10 renal 102% | ACHN renal 41.2% | CAKI-1 renal 41% | A498 renal 92.4% | MOLT-4 leukemia 105%
active: SNB-75 CNS -45.3%

C=CC(=O)N[C@H](/C=C/C(=O)OCC)Cc1ccc(-c2cc(Cl)cc(Cl)c2)cc1
inactive: HCT-15 colon 79.2% | HT29 colon 86.9% | SNB-75 CNS 82.5% | SNB-19 CNS 91.1% | U251 CNS 79% | PC-3 prostate 60.7% | SK-MEL-5 melanoma 72.8% | UACC-62 melanoma 60.9% | LOX IMVI melanoma 86.7% | SK-MEL-28 melanoma 113% | SK-MEL-2 melanoma 90.4% | EKVX NSCLC 91% | SN12C renal 88.6% | UO-31 renal 56.7% | TK-10 renal 89.1% | ACHN renal 90.1% | CAKI-1 renal 79.4% | CCRF-CEM leukemia 79.3% | MOLT-4 leukemia 74.3%

CCCCCC/C=C\CCCCCCCCOc1ccc(CCOP(=O)(O)OCC[N+](C)(C)C)cc1
inactive: HCT-15 colon 85% | HT29 colon 30.2% | SNB-75 CNS 75.3% | SNB-19 CNS 39.4% | U251 CNS 27.5% | PC-3 prostate 14.8% | SK-MEL-5 melanoma 84.9% | UACC-62 melanoma 71.1% | LOX IMVI melanoma 81.3% | SK-MEL-28 melanoma 95.5% | SK-MEL-2 melanoma 91% | EKVX NSCLC 95.3% | SN12C renal 91.4% | UO-31 renal 83.2% | TK-10 renal 23.5% | ACHN renal 91.7% | CAKI-1 renal 36.9% | A498 renal 95.6% | MOLT-4 leukemia 54.1%

COc1ccc(OC)c(/C=C2\Oc3cc(OCCN4CCCC4)ccc3C2=O)c1
inactive: HCT-15 colon 93.7% | HT29 colon 23.8% | SNB-75 CNS 95.7% | SNB-19 CNS 94.3% | U251 CNS 89.5% | PC-3 prostate 91.5% | SK-MEL-5 melanoma 89.2% | UACC-62 melanoma 100% | LOX IMVI melanoma 90.3% | SK-MEL-28 melanoma 101% | SK-MEL-2 melanoma 106% | EKVX NSCLC 95.2% | SN12C renal 92.8% | UO-31 renal 74.1% | TK-10 renal 110% | ACHN renal 92.7% | CAKI-1 renal 79.7% | A498 renal 78.2% | MOLT-4 leukemia 87.5%

CCCCCCC[C@@H](O)CC(=O)N[C@H](CCCCN)C(=O)N[C@H](Cc1c[nH]c2ccccc12)C(=O)NC(CCCCN)C(=O)N[C@H](CC(C)C)C(=O)N[C@H](Cc1ccccc1)C(=O)N[C@H](CCCCN)C(=O)N[C@H](CCCCN)C(=O)N[C@H](CC(C)C)C(=O)N1CCCC1C(=O)N[C@H](CCCCN)C(=O)N[C@H](Cc1ccccc1)C(=O)N[C@H](CC(C)C)C(=O)N[C@H](Cc1c[nH]cn1)C(=O)N[C@H](CC(C)C)C(=O)N[C@H](C)C(=O)N[C@H](CCCCN)C(=O)N[C@H](CCCCN)C(=O)N[C@H](Cc1ccccc1)C(=O)O (stereo partly specified)
active: HCT-15 colon -40.3% | HT29 colon -52.7% | SNB-75 CNS -62.3% | SNB-19 CNS -46.4% | U251 CNS -60.5% | PC-3 prostate -55.3% | SK-MEL-5 melanoma -25.7% | UACC-62 melanoma -39.2% | LOX IMVI melanoma -38.6% | SK-MEL-28 melanoma -39.8% | SK-MEL-2 melanoma -60.1% | SN12C renal -40.7% | UO-31 renal -54.5% | TK-10 renal -80.4% | ACHN renal -50.9% | CAKI-1 renal -70.3% | A498 renal -54.1% | CCRF-CEM leukemia -39.6%

C=C1C(=O)O[C@H]2[C@H]1CC/C(COC(=O)NCc1ccc(OC)cc1)=C\CC[C@@]1(C)O[C@@H]21
inactive: HCT-15 colon 12.9% | SNB-75 CNS 96.4% | SNB-19 CNS 61.7% | U251 CNS 67.4% | PC-3 prostate 52.9% | SK-MEL-5 melanoma 87% | UACC-62 melanoma 27.5% | LOX IMVI melanoma 13.9% | SK-MEL-28 melanoma 51.2% | SK-MEL-2 melanoma 53.4% | EKVX NSCLC 75.9% | SN12C renal 32.8% | UO-31 renal 18.4% | TK-10 renal 31.2% | CAKI-1 renal 15% | MOLT-4 leukemia 24.2%
active: HT29 colon -4.4% | ACHN renal 4.28% | CCRF-CEM leukemia 3.72%

O=C1CCCCN1CCCCC#Cc1ccccc1C#Cc1ccccn1
inactive: HCT-15 colon 94.7% | HT29 colon 88.6% | SNB-75 CNS 91.9% | SNB-19 CNS 108% | U251 CNS 88.9% | PC-3 prostate 95.1% | SK-MEL-5 melanoma 98.2% | UACC-62 melanoma 83.9% | LOX IMVI melanoma 96.8% | SK-MEL-28 melanoma 110% | SK-MEL-2 melanoma 64.5% | EKVX NSCLC 106% | SN12C renal 106% | UO-31 renal 42.2% | TK-10 renal 136% | ACHN renal 86.4% | CAKI-1 renal 121% | A498 renal 114% | CCRF-CEM leukemia 74% | MOLT-4 leukemia 94.9%

CCOC(=O)c1ccccc1NC(c1ccccc1)c1ccc2cccnc2c1O (stereo unspecified)
active: SK-MEL-5 melanoma 4.23% | CCRF-CEM leukemia 9.7%
inactive: HCT-15 colon 23% | HT29 colon 39.4% | SNB-75 CNS 52.7% | SNB-19 CNS 30.9% | U251 CNS 17.7% | PC-3 prostate 25.4% | UACC-62 melanoma 12.8% | LOX IMVI melanoma 11.9% | SK-MEL-28 melanoma 38.3% | SK-MEL-2 melanoma 50.9% | SN12C renal 35.2% | UO-31 renal 21% | TK-10 renal 37.3% | ACHN renal 14.4% | CAKI-1 renal 15.9% | A498 renal 38.4% | MOLT-4 leukemia 12.6%

Clc1ccc([I+]c2ccc(Cl)cc2Cl)c(Cl)c1
active: HT29 colon -26.8% | U251 CNS 6.72% | PC-3 prostate 9.9% | UO-31 renal -50.8% | TK-10 renal -82.4% | CCRF-CEM leukemia -1.96% | MOLT-4 leukemia -6.5%
inactive: HCT-15 colon 30.2% | SNB-75 CNS 34% | SNB-19 CNS 87.8% | SK-MEL-5 melanoma 104% | UACC-62 melanoma 12.3% | LOX IMVI melanoma 10.5% | SK-MEL-28 melanoma 87.3% | SK-MEL-2 melanoma 77.4% | SN12C renal 33.3% | ACHN renal 29.6% | CAKI-1 renal 27% | A498 renal 69.9%

CC(=O)Nc1nc(C(=O)N2N=C(C)/C(=C/c3ccccc3)C2=O)cs1
inactive: HCT-15 colon 105% | HT29 colon 97.5% | SNB-75 CNS 95.5% | SNB-19 CNS 103% | U251 CNS 104% | PC-3 prostate 97.7% | SK-MEL-5 melanoma 108% | UACC-62 melanoma 114% | LOX IMVI melanoma 98.7% | SK-MEL-28 melanoma 121% | SK-MEL-2 melanoma 94.6% | SN12C renal 109% | UO-31 renal 80.9% | TK-10 renal 107% | ACHN renal 99.9% | CAKI-1 renal 98.9% | A498 renal 120% | CCRF-CEM leukemia 98.7% | MOLT-4 leukemia 95.8%

CCCCCCCCCCn1cc[n+](C)c1
active: SNB-75 CNS -10.6% | PC-3 prostate 6.6% | SK-MEL-5 melanoma -33.1% | TK-10 renal -1.53%
inactive: HCT-15 colon 82% | HT29 colon 12.3% | SNB-19 CNS 45.5% | U251 CNS 21.7% | UACC-62 melanoma 31.1% | LOX IMVI melanoma 23.9% | SK-MEL-28 melanoma 34.9% | SK-MEL-2 melanoma 13.1% | SN12C renal 19.4% | UO-31 renal 65.7% | ACHN renal 45% | CAKI-1 renal 28.8% | A498 renal 12.4% | CCRF-CEM leukemia 111% | MOLT-4 leukemia 78.6%

COc1cc(/C=C2\CCCC3=C2N=C2SC(C)=NN2C3c2cc(OC)c(OC)c(OC)c2)cc(OC)c1OC (stereo unspecified)
inactive: HT29 colon 13.9% | SNB-19 CNS 32.3% | U251 CNS 20.9% | PC-3 prostate 57.7% | SK-MEL-5 melanoma 45.2% | SK-MEL-28 melanoma 26.3% | SK-MEL-2 melanoma 77.5% | TK-10 renal 75.9%
active: HCT-15 colon -20.6% | SNB-75 CNS -7.84% | UACC-62 melanoma -31.2% | LOX IMVI melanoma -67.6% | SN12C renal -5.64% | UO-31 renal 8.14% | ACHN renal -7.34% | CAKI-1 renal -38.1% | A498 renal -0.731% | CCRF-CEM leukemia -10%

CCCCC(N)(C(=O)O)C1CCCC1 (stereo unspecified)
inactive: HCT-15 colon 96.2% | HT29 colon 100% | SNB-75 CNS 93.5% | SNB-19 CNS 99.9% | U251 CNS 91% | PC-3 prostate 92.2% | SK-MEL-5 melanoma 105% | UACC-62 melanoma 97.4% | LOX IMVI melanoma 99.4% | SK-MEL-28 melanoma 94.8% | SK-MEL-2 melanoma 117% | SN12C renal 96.1% | UO-31 renal 90.9% | TK-10 renal 104% | ACHN renal 96.9% | CAKI-1 renal 93% | A498 renal 82.4% | CCRF-CEM leukemia 97.9% | MOLT-4 leukemia 123%
